Source: PubChem BioAssay (NCI)
The panel holds about 79,000 compounds, 15% with a hit somewhere; the sample as a whole holds those more often. Rule as the data show it: active = growth inhibition above about 70%; inactive = the rest.

Key:
[1] = NCI Yeast Anticancer Drug Screen. Data for the rad50 strain (AID 155);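 also: 0% = growth of vehicle-only cultures of the same strain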; conditions: S. cerevisiae rad50 strain growth inhibition; at 50.0 µM; stronger effect = higher value
Outline: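 Compounds were tested on a yeast strain with an engineered DNA damage repair alteration; the reported value is growth inhibition normalised to vehicle treatment.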

[2] = NCI Yeast Anticancer Drug Screen. Data for the mec2-1 strain (AID 157); conditions: S. cerevisiae mec2-1 strain, at 50.0 µM, stronger effect = higher value
Outline: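 Compounds were applied to mec2-1 yeast cells. Their growth was then compared with that of vehicle-treated cultures to give growth inhibition.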

[3] = NCI Yeast Anticancer Drug Screen. Data for the sgs1 mgt1 strain (AID 161);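 also: 0% = growth of cultures given vehicle only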; conditions: S. cerevisiae sgs1 mgt1 strain, at 50.0 µM, stronger effect = higher value
Outline: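 Compounds are added to genetically altered yeast, and growth is compared with cultures given vehicle alone to give percent inhibition.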

[4] = NCI Yeast Anticancer Drug Screen. Data for the cln2 rad14 strain (AID 165);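 also: 0% = growth equal to vehicle treated cultures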; conditions: S. cerevisiae cln2 rad14 strain, at 50.0 µM, stronger effect = higher value
Outline: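 Strain: cln2 rad14 yeast, altered in cell cycle control and DNA damage repair. Read-out: growth inhibition vs vehicle.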

[5] = NCI Yeast Anticancer Drug Screen. Data for the bub3 strain (AID 167); conditions: S. cerevisiae bub3 mutant strain, at 50.0 µM, stronger effect = higher value
Outline: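 Growth of a checkpoint-deficient yeast mutant is measured after compound exposure. Values represent inhibition relative to vehicle.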

[6] = NCI Yeast Anticancer Drug Screen. Data for the mlh1 rad18 strain (AID 175); conditions: S. cerevisiae mlh1 rad18 strain growth inhibition; at 50.0 µM; stronger effect = higher value
Outline: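 A repair-deficient yeast strain is exposed to test compound, and growth is scored relative to vehicle-treated controls.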

Measured: growth inhibition

COc1cc(/C=C/C=C2\CC/C(=C\C=C\c3ccc(O)c(OC)c3)C2=O)ccc1O
inactive: [1] 10.2% | [2] 18.4% | [3] 31.4% | [4] 37.7% | [5] 29.5% | [6] -9.1%

COc1ccc2[nH]c(=O)ccc2c1
inactive: [1] 1.6% | [2] 0.35% | [3] -2.3% | [4] -0.5% | [5] 12.7% | [6] -2.95%

CCCNC(=O)OCC#CCOC(=O)NCCC
inactive: [1] 2.5% | [2] -4.15% | [3] 15.4% | [4] -38.5% | [5] 12.5% | [6] -6.1%

CCNCC(OC)C(COC)OC(=O)c1ccc([N+](=O)[O-])cc1 (stereo unspecified)
inactive: [1] 15.1% | [2] -11.6% | [3] -7.65% | [4] -32.9% | [5] 20.4% | [6] 7.25%

O=c1[nH]ncc2ccc([N+](=O)[O-])cc12
inactive: [1] 6.45% | [2] 7.9% | [3] -1.25% | [4] -1.25% | [5] -2.3% | [6] -6.8%

CC1=CC(=O)C(C(C)C)CC1 (stereo unspecified)
inactive: [1] 1.1% | [2] -1.05% | [3] -11.1% | [4] -43% | [5] -7.75% | [6] -0.35%

C[n+]1cn(C2=C([O-])c3ccccc3C(=O)/C2=N\S(=O)(=O)c2ccccc2)c2ccccc21
inactive: [1] 0.95% | [2] 4.8% | [3] 2.4% | [4] -0.6% | [5] 4.35% | [6] -28.9%

C/C(=N\O)c1ccc(OCc2cc(C(F)(F)F)cc(C(F)(F)F)c2)cc1
inactive: [1] -10.1% | [2] -26.2% | [3] -6.75% | [4] -1.5% | [5] -2.15% | [6] 7.5%

NNc1ccc([N+](=O)[O-])c2[nH][nH]c(=O)c12
inactive: [1] 8% | [2] 6.5% | [3] 27.1% | [4] 11.2% | [5] 31.9% | [6] 11.4%

COC(=O)/C=C\n1c(C)cc(=O)[nH]c1=O
inactive: [1] 2.9% | [2] 0.35% | [3] -5.5% | [4] -4.75% | [5] -2.8% | [6] -45.5%

Cc1cc(N(CCC#N)CCC#N)ccc1/C=C1N=C(/C=C\c2ccccc2)N(NC(=O)CC(=O)Nc2ccccc2Cl)C\1=O
inactive: [1] 14.6% | [2] -0.8% | [3] 1.55% | [4] 11.3% | [5] 2.8% | [6] 5.05%

CCc1n[nH]c(=O)n1N1C(=O)CCC1=O
inactive: [1] 4.25% | [2] 18.4% | [3] -11.7% | [4] 5.4% | [5] -23.8% | [6] 23.2%

CSC(SC)C(OC(C)=O)C(OC(C)=O)C(OC(C)=O)C(COC(C)=O)OC(C)=O (stereo unspecified)
inactive: [1] -11.7% | [2] 11.4% | [3] 3.15% | [4] -30.9% | [5] 2.3% | [6] 3.85%

ClC(Cl)(Cl)C(Cl)(Cl)C(Cl)(Cl)Cl
inactive: [1] 42.1% | [2] 14.8% | [3] 16% | [4] -19.4% | [5] 6.75% | [6] 24.3%

c1ccc(CCCC2Sc3cccc4cccc(c34)S2)cc1
inactive: [1] -47.2% | [2] -25.6% | [3] -18.6% | [4] 14.4% | [5] -16% | [6] -28.5%

COc1ccc(CNc2cc(OC)c(OC)c(OC)c2)cc1
inactive: [1] -49.1% | [2] -36.7% | [3] -9.55% | [4] 9.25% | [5] -20.4% | [6] -33.1%

CCC1(CC)C(=O)OC(=O)C1(CC)CC
inactive: [1] -6.05% | [2] 6.7% | [3] 2.8% | [4] -8.2% | [5] -10.9% | [6] -10.4%

S=C(SCc1nc(-c2ccc(Cl)cc2)no1)N1CCSCC1
inactive: [1] -1.9% | [2] -24.9% | [3] 17.9% | [4] -2.6% | [5] -3.25% | [6] -9.4%

Cc1ccc2c(c1)Cc1cc(C)ccc1-2
inactive: [1] 25.1% | [2] 12.4% | [3] 14.4% | [4] 7.65% | [5] 31.2% | [6] 19.4%

C=CC(=O)OCCCS(=O)(=O)[O-].C=CC(=O)OCCCS(=O)(=O)[O-].NC1CCCCC1N.[Pt+4]
inactive: [1] 3.05% | [2] -7.75% | [3] -4.25% | [4] 37.5% | [5] 14.1% | [6] 9.75%

CC(C)(Oc1ccc(/C=C/C(=O)c2ccccc2)cc1)C(=O)Nc1c(Cl)cccc1Cl
inactive: [1] -6.6% | [2] -46.6% | [3] -3.15% | [4] -65.5% | [5] -13.1% | [6] -1.45%
